A selection: hits, their analogues and other compounds. The true share with any hit is near 2.3%.
CHRM1 antagonist = human CHRM1 antagonism; P11229; CHO-K1 hM1, Fluo-8 calcium fluorescence, ACh EC80 antagonist; inhibition, % at 3 µM; hit rate 1.3% among 360,000; AID 588852;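 active = percent inhibition above its own plate's cutoff, namely the mean of that plate's compound wells plus 3 SD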;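 note: peak over basal fluorescence ratio during 140 s after agonist addition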
Target sequence (P11229 whole entry, looked up): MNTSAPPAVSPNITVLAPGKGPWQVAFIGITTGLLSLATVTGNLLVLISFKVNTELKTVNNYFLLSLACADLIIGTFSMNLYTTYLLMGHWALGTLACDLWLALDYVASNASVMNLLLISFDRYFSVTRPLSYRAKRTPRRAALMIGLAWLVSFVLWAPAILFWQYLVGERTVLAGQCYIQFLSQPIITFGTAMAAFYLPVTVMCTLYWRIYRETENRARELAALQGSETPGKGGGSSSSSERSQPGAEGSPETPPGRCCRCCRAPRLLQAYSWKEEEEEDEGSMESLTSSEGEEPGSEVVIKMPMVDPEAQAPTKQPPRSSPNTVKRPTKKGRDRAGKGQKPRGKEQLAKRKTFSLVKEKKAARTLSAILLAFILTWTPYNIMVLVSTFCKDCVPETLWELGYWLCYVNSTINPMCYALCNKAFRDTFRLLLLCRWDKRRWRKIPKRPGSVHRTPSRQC
CHO-K1 Ca PAM = M1 PAM counterscreen hit in parental CHO-K1 cells; ATP EC20, Fluo-8 calcium fluorescence; 0% at ATP EC20, 100% at ATP max; activation, % at 3 µM; hit rate 0.02% among 360,000; AID 602247;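 active = activation above the run cutoff, the mean activation of all test compounds plus 3 SD, cut at about 40% in these data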;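 note: peak over basal fluorescence ratio in a 140 s read after ATP addition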
CHO-K1 Ca ag = counter-screen for M1 agonists: effect in parental CHO-K1 cells; activation, % at 3 µM; Fluo-8 calcium fluorescence; scaled to maximal ATP response, vehicle zero; hit rate 0.48% among 360,000; in the data active = activation above about 15%;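 note: untransfected CHO-K1 host cells lacking M1 receptor as counterscreen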
M1 ag = activates human CHRM1 receptor; P11229; CHO-K1 hM1, Fluo-8 calcium fluorescence, agonist mode; 0% DMSO, 100% acetylcholine EC100; activation, % at 3 µM; hit rate 0.33% among 360,000;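 active = activation above the run's mean compound activation plus 3 SD, cut at about 16% in these data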;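 note: peak over basal fluorescence ratio within a 140 s kinetic read after compound addition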
CHO-K1 Ca antag = counter-screen for M1 antagonists: effect in parental CHO-K1 cells; ATP-induced calcium, Fluo-8 fluorescence; inhibition, % at 3 µM; hit rate 0.6% among 360,000; AID 602250;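 active = inhibition above a per-plate cutoff, the plate's mean sample inhibition plus 3 SD, cut at about 24% in these data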
M1 PAM = potentiates human M1 receptor response to acetylcholine. P11229. hit rate 0.088% among 360,000. activation, % at 3 µM. CHO-K1 hM1, Fluo-8 calcium fluorescence, ACh EC20; 0% = ACh EC20, 100% = maximal ACh; in the data active = activation above about 19%, passing the limit was not always enough
A number is an active result.

How did CCOC(=O)N1CCN(C(=O)c2cc(COc3ccc4ncccc4c3)on2)CC1 do in these assays?
CHRM1 antagonist: inactive; CHO-K1 Ca PAM: inactive; CHO-K1 Ca ag: inactive; M1 ag: inactive; CHO-K1 Ca antag: 25; M1 PAM: inactive

What do the screens show for `Cc1cc(C)c(N=C2SCC(=O)N2Cc2ccco2)c(C)c1`?
CHRM1 antagonist: inactive; CHO-K1 Ca PAM: inactive; CHO-K1 Ca ag: inactive; M1 ag: inactive; CHO-K1 Ca antag: inactive; M1 PAM: inactive

Results for O=c1c(O)c(-c2ccc(O)cc2)oc2cc(O)cc(O)c12 ?
CHRM1 antagonist: inactive; CHO-K1 Ca PAM: inactive; CHO-K1 Ca ag: inactive; M1 ag: 19; CHO-K1 Ca antag: inactive; M1 PAM: inactive

Results for O=C(NCc1ccc(F)cc1)C(=O)NCC1CCCN1S(=O)(=O)c1ccccc1 (stereo not given) ?
CHRM1 antagonist: inactive; CHO-K1 Ca PAM: inactive; CHO-K1 Ca ag: inactive; M1 ag: inactive; CHO-K1 Ca antag: inactive; M1 PAM: inactive

What do the screens show for `O=C(NC1CCCCC1)c1cc2ccccc2cc1O`?
CHRM1 antagonist: inactive; CHO-K1 Ca PAM: inactive; CHO-K1 Ca ag: inactive; M1 ag: inactive; CHO-K1 Ca antag: inactive; M1 PAM: 24

What do the screens show for `Cc1cccc(C)c1NC(=O)CN1CCN(C(=O)CN2C(=O)NC3(CCCCC3C)C2=O)CC1` (stereo not given)?
CHRM1 antagonist: inactive; CHO-K1 Ca PAM: inactive; CHO-K1 Ca ag: inactive; M1 ag: inactive; CHO-K1 Ca antag: inactive; M1 PAM: 28.5

What do the screens show for `CC(C)(C)c1ccc(-n2ncc3c2CCCC3NC(=O)CCn2cncn2)cc1` (stereo not given)?
CHRM1 antagonist: 54; CHO-K1 Ca PAM: inactive; CHO-K1 Ca ag: inactive; M1 ag: inactive; CHO-K1 Ca antag: inactive; M1 PAM: inactive

What do the screens show for `O=C(CC1NCCc2ccccc21)Nc1ccccc1` (stereo not given)?
CHRM1 antagonist: inactive; CHO-K1 Ca PAM: inactive; CHO-K1 Ca ag: inactive; M1 ag: inactive; CHO-K1 Ca antag: inactive; M1 PAM: inactive

What do the screens show for `COc1ccccc1CNS(=O)(=O)c1cc(C(=O)NCC2CCCO2)c(Cl)cc1Cl` (stereo not given)?
CHRM1 antagonist: inactive; CHO-K1 Ca PAM: inactive; CHO-K1 Ca ag: inactive; M1 ag: inactive; CHO-K1 Ca antag: inactive; M1 PAM: inactive

How did CC(C)Oc1ccc(Cn2c(-c3ccco3)n[nH]c2=S)cc1 do in these assays?
CHRM1 antagonist: 29.3; CHO-K1 Ca PAM: inactive; CHO-K1 Ca ag: inactive; M1 ag: inactive; CHO-K1 Ca antag: inactive; M1 PAM: inactive

How did CCOc1cc(/C=C(/C#N)c2ccc(F)cc2)ccc1OCc1ccc(C(=O)O)o1 do in these assays?
CHRM1 antagonist: inactive; CHO-K1 Ca PAM: inactive; CHO-K1 Ca ag: inactive; M1 ag: inactive; CHO-K1 Ca antag: inactive; M1 PAM: 22.9

How did COc1ccc(NS(=O)(=O)c2ccc(-c3coc(C)n3)cc2)cc1OC do in these assays?
CHRM1 antagonist: 63; CHO-K1 Ca PAM: inactive; CHO-K1 Ca ag: 20; M1 ag: inactive; CHO-K1 Ca antag: 50; M1 PAM: inactive

What do the screens show for `O=C(OCCN1CCCCC1)C1(c2ccccc2)CCCC1`?
CHRM1 antagonist: 100; CHO-K1 Ca PAM: inactive; CHO-K1 Ca ag: inactive; M1 ag: inactive; CHO-K1 Ca antag: inactive; M1 PAM: inactive

How did Cc1csc2ncnc(N3CCN(C(=S)Nc4ccc(C(F)(F)F)cc4)CC3)c12 do in these assays?
CHRM1 antagonist: 42.9; CHO-K1 Ca PAM: inactive; CHO-K1 Ca ag: inactive; M1 ag: inactive; CHO-K1 Ca antag: inactive; M1 PAM: inactive

Results for Cc1ccc(OCC(=O)Nc2nnc(C3CCCO3)s2)c(Br)c1 (stereo not given) ?
CHRM1 antagonist: 37; CHO-K1 Ca PAM: inactive; CHO-K1 Ca ag: inactive; M1 ag: inactive; CHO-K1 Ca antag: inactive; M1 PAM: inactive

Results for CC1(C)Cc2noc(N)c2C(C)(C)N1O ?
CHRM1 antagonist: inactive; CHO-K1 Ca PAM: inactive; CHO-K1 Ca ag: inactive; M1 ag: inactive; CHO-K1 Ca antag: 24.8; M1 PAM: inactive

What do the screens show for `O[Si](CCCN1CCCCC1)(c1ccc(F)cc1)C1CCCCC1` (stereo not given)?
CHRM1 antagonist: 97; CHO-K1 Ca PAM: inactive; CHO-K1 Ca ag: inactive; M1 ag: inactive; CHO-K1 Ca antag: inactive; M1 PAM: inactive

Results for Cc1nnc(NC(=O)c2ccco2)s1 ?
CHRM1 antagonist: inactive; CHO-K1 Ca PAM: inactive; CHO-K1 Ca ag: inactive; M1 ag: inactive; CHO-K1 Ca antag: 26; M1 PAM: inactive

Results for CC1CCCC(C)N1CC(O)COc1ccc(Cl)cc1 (stereo not given) ?
CHRM1 antagonist: inactive; CHO-K1 Ca PAM: inactive; CHO-K1 Ca ag: inactive; M1 ag: inactive; CHO-K1 Ca antag: inactive; M1 PAM: inactive

How did CN(C)c1ccc(/C=C2\SC(=S)N(Nc3ncc(C(F)(F)F)cc3Cl)C2=O)cc1 do in these assays?
CHRM1 antagonist: 61.4; CHO-K1 Ca PAM: inactive; CHO-K1 Ca ag: 20.5; M1 ag: 36.7; CHO-K1 Ca antag: 38.6; M1 PAM: inactive

Results for CC(C)c1ccc(NC(=O)Nc2nnc([C@@H]3C[C@H](O)[C@@H](CO)O3)s2)cc1 ?
CHRM1 antagonist: inactive; CHO-K1 Ca PAM: inactive; CHO-K1 Ca ag: inactive; M1 ag: inactive; CHO-K1 Ca antag: inactive; M1 PAM: inactive

What do the screens show for `CCOC(=O)C(CC)c1cc2n(c(=O)c1C#N)CCC21OCCO1` (stereo not given)?
CHRM1 antagonist: inactive; CHO-K1 Ca PAM: inactive; CHO-K1 Ca ag: inactive; M1 ag: inactive; CHO-K1 Ca antag: inactive; M1 PAM: inactive

How did Cc1ccc(S(=O)(=O)N(C)C[C@@H]2OCCCC[C@H](C)Oc3ccc(NC(=O)Nc4ccc(F)cc4)cc3C(=O)N([C@H](C)CO)C[C@H]2C)cc1 do in these assays?
CHRM1 antagonist: inactive; CHO-K1 Ca PAM: inactive; CHO-K1 Ca ag: inactive; M1 ag: inactive; CHO-K1 Ca antag: 26; M1 PAM: inactive

How did Cc1ccc(S(=O)(=O)N2CCN(C)CC2)cc1C do in these assays?
CHRM1 antagonist: inactive; CHO-K1 Ca PAM: inactive; CHO-K1 Ca ag: inactive; M1 ag: inactive; CHO-K1 Ca antag: inactive; M1 PAM: inactive

How did COCCNC(=O)CSc1nc(N)c(NC(=O)c2ccccc2F)c(=O)[nH]1 do in these assays?
CHRM1 antagonist: inactive; CHO-K1 Ca PAM: inactive; CHO-K1 Ca ag: inactive; M1 ag: inactive; CHO-K1 Ca antag: 24.3; M1 PAM: inactive

Results for CN=c1scc(C)n1/N=C/c1cc(Br)c(O)c(OC)c1 ?
CHRM1 antagonist: inactive; CHO-K1 Ca PAM: inactive; CHO-K1 Ca ag: inactive; M1 ag: inactive; CHO-K1 Ca antag: inactive; M1 PAM: inactive

How did Cc1cccc(OC(=O)NCCOC(=O)N(O)c2ccc(Cl)cc2)c1 do in these assays?
CHRM1 antagonist: inactive; CHO-K1 Ca PAM: inactive; CHO-K1 Ca ag: inactive; M1 ag: inactive; CHO-K1 Ca antag: 24.1; M1 PAM: inactive

What do the screens show for `NC(CC(=O)NC(c1ccccc1)(c1ccccc1)c1ccccc1)C(=O)O` (stereo not given)?
CHRM1 antagonist: inactive; CHO-K1 Ca PAM: inactive; CHO-K1 Ca ag: inactive; M1 ag: inactive; CHO-K1 Ca antag: inactive; M1 PAM: inactive
